In the library only some 6.2% were active in any assay of this set; here they are far more common.
Mot1-301 SUMO: inhibitors of SUMOylation pathway: yeast Mot1-301 growth rescue; S. cerevisiae Mot1-301 growth rescue, ATP luminescence, 38.5C; percent above DMSO median, 100 means doubled; 320,000 compounds, 1% hits; AID 2716; growth rescue, % at 18.8 µM;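 active = every valid replicate shows activation above 250% relative to neutral control wells; inactive = the rest, any valid replicate at or below 250%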
AHR activator: activators of human aryl hydrocarbon receptor. AHR-responsive luciferase reporter cells, luminescence. AID 2796. 320,000 compounds, 2.5% hits. activation, % at 5 µM; in the data active = activation above about 47%
Target sequence (P35869 whole entry, looked up): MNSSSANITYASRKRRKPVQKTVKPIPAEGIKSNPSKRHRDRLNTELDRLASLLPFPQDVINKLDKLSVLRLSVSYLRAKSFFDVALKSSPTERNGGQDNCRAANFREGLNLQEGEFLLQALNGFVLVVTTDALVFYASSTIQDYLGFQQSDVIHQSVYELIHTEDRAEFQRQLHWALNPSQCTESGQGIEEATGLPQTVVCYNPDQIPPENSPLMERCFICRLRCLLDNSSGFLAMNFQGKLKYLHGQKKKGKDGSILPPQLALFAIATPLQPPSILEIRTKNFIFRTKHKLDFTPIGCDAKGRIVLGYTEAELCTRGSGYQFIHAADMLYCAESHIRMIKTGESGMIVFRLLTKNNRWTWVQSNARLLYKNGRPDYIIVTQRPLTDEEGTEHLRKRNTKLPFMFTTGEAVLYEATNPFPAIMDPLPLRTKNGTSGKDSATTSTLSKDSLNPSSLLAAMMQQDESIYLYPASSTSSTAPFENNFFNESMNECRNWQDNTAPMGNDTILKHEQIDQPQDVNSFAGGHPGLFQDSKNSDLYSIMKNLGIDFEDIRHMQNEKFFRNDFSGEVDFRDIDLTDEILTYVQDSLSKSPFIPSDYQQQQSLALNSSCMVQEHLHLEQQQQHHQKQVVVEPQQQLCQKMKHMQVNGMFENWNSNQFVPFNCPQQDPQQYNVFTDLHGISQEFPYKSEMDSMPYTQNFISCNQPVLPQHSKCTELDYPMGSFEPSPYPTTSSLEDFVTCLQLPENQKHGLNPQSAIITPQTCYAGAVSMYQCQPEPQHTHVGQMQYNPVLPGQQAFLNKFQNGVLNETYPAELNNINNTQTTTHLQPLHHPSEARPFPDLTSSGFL
AI-2 QS mod: Vibrio harveyi AI-2 quorum sensing modulation | Vibrio harveyi JMH597 AI-2 luminescence/OD600 ratio, 9 h; hits give low values; strain lacks LuxN and CqsS sensors; 0 = neutral-control median | activity change, % at 7.5 µM | 300,000 compounds, 0.4% hits | AID 2094; in the data active = activity change below about -75%, passing the limit was not always enough;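 note: luminescence divided by OD600 gain over 9 h not by final OD600 alone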
GRIN3A LBD mod: modulates the human NR3A ligand-binding domain | NR3A LBD differential scanning fluorimetry, Tm shift; 0% = protein alone, 100% = glycine-bound protein | Tm shift relative to glycine control, % at 25 µM | AID 1259313 | 340,000 compounds, 2.5% hits;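 active = melting temperature shift of at least 10% of the positive control shift, at one fixed dose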
NTR1 agonist: NTR1 (human) agonism; activation, % at 20 µM; 330,000 compounds, 0.17% hits; NTR1-U2OS beta-arrestin-GFP spot imaging, agonist mode; AID 493036; P30989;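 active = activation at or above 40% of the spot to cytoplasm intensity ratio, with at least 20 cells analyzed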
H9c2 protect: myocardial damage modulation in H9c2 cells; 360,000 compounds, 0.63% hits; H9c2 cardiomyocytes, H2O2 injury protection, ATPLite, 2 h; protection from H2O2 cell death, % at 20 µM;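 active = compounds giving at least 50% protection of heart cells from peroxide-induced death in the single-dose screen, raw or plate-pattern-corrected value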
Mot1 SUMO dose: inhibits SUMO pathway, affecting Mot1-301 yeast growth; growth activity, percent, % at 42 µM; S. cerevisiae Mot1-301 galactose growth, ATP luminescence, 24 h; -100 = growth of slx-deleted rescue strain; 2,300 tested, under 10 active; AID 493004; shares compounds with Mot1-301 SUMO;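 active = Signal drops as the depositor expects, and the fitted half-maximal dose is no more than ten times the top valid tested dose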;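 note: more negative values mean stronger growth rescue toward the control strain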
Large screens that a line does not name were inactive (follow-up assays come after a bar, where shown).

Cc1cc(C)cc(-n2nnc(C(=O)NCc3ccccc3)c2N)c1	none
Cc1nn(Cc2ccc(C(=O)Nc3ccccc3C(F)(F)F)o2)c(C)c1Br	Mot1-301 SUMO 440 | Mot1 SUMO dose inactive
COc1ccc(NC(=O)c2csc(Cc3ccc(Cl)cc3)n2)cc1	none
COc1ccc(/C=C(/NC(=O)c2ccccc2OC)C(=O)Nc2ccc(C(=O)O)cc2)cc1	none
CC(C)NC(=O)c1ccccc1-c1ccccc1	Mot1-301 SUMO 467.5 | Mot1 SUMO dose inactive
N#Cc1c(-c2ccco2)cc(-c2cccnc2)nc1N	Mot1-301 SUMO 675, H9c2 protect 87 | Mot1 SUMO dose inactive
Cc1ccc(NC2=C/C(=N/S(=O)(=O)c3cccs3)c3ccccc3C2=O)cc1C	none (no result: NTR1 agonist)
Cc1ccccc1C(OCC(O)CN1CCN(CCO)CC1)c1ccccc1 (centres undefined)	none
O=C(c1ccco1)N1CCN(C2CC(=O)N(c3ccc(F)c(Cl)c3)C2=O)CC1 (centres undefined)	Mot1-301 SUMO 550.9 | Mot1 SUMO dose inactive
CCN1C(=O)[C@H]2[C@@H](c3ccc(-c4ccc(C(C)=O)cc4)cc3)N3CCCC[C@@]3(C(=O)OC)[C@H]2C1=O	none
N#Cc1ccc(NC(=O)COC(=O)c2cccnc2Cl)cc1	none (no result: AI-2 QS mod)
O=C1CN(C(=O)COC(=O)COc2ccc3c(c2)CCC3)c2ccccc2N1	Mot1-301 SUMO 586 | Mot1 SUMO dose inactive
Cc1cc(-c2ccc(C)c(S(=O)(=O)N3CC(=O)Nc4ccccc43)c2)on1	none
O=C(Nc1ccc(F)cc1)c1ccc(CSc2ccccc2)o1	Mot1-301 SUMO active | Mot1 SUMO dose inactive
COc1ccc(S(=O)(=O)N2CCN(c3ccc(F)cc3)CC2)cc1C(=O)N1CCOCC1	Mot1-301 SUMO 432.1 | Mot1 SUMO dose inactive
COc1ccc(/C=N/NC(=O)c2nnn(-c3nonc3N)c2-c2cccs2)cc1OC	Mot1-301 SUMO 398.6 | Mot1 SUMO dose inactive
O=C(c1cc(N2C(=O)C3C4CCC(C4)C3C2=O)ccc1Cl)N1CCCCCC1 (centres undefined)	Mot1-301 SUMO 361 | Mot1 SUMO dose inactive
Nc1ccc(NC(=O)c2ccco2)c(Cl)c1	Mot1-301 SUMO 439.5 | Mot1 SUMO dose inactive
COc1cc(C(=O)NCCC(=O)NCc2cccs2)cc(OC)c1OC	none (no result: Mot1-301 SUMO, AHR activator, AI-2 QS mod, GRIN3A LBD mod, NTR1 agonist)
Cc1ccc(C(=O)N2CC(C)OC(C)C2)cc1[N+](=O)[O-] (centres undefined)	none
COc1ccc2cc3c(N)nn(C(=O)c4ccccc4Cl)c3nc2c1	Mot1-301 SUMO 501 | Mot1 SUMO dose inactive
CC(C)C(NC(=S)Nc1ccccc1)C(=O)O (centres undefined)	Mot1-301 SUMO 955.9 | Mot1 SUMO dose inactive
Cc1[nH]oc(=O)c1N=Nc1ccccc1	Mot1-301 SUMO 465.2 | Mot1 SUMO dose inactive
O=C(O)c1ccc(CNC(=O)c2ccccc2NC(=O)c2ccc([N+](=O)[O-])cc2)cc1	Mot1-301 SUMO 713.5 | Mot1 SUMO dose inactive
CCS(=O)(=O)N1Cc2ccccc2CC1C(=O)Nc1nnc(SCc2c(Cl)cccc2Cl)s1 (centres undefined)	none
CCOC(=O)c1[nH]c2ccc(Br)cc2c1NC(=O)CCN1CCOCC1	Mot1-301 SUMO 413 | Mot1 SUMO dose inactive
N#Cc1ccccc1OCC(=O)OCC(=O)NC1CCS(=O)(=O)C1 (centres undefined)	none (no result: AI-2 QS mod)
CN(C(=O)c1cncc(Br)c1)C1C2CC3CC(C2)CC1C3 (centres undefined)	Mot1-301 SUMO 780 | Mot1 SUMO dose inactive
COCCN1C=C(C(=O)OC)C(c2cc3c(cc2Br)OCO3)C(C(=O)OC)=C1	Mot1-301 SUMO 557 (no result: H9c2 protect) | Mot1 SUMO dose inactive
COC1CC(NC(C)=O)C(OC(=O)c2ccccc2)C(CBr)O1 (centres undefined)	none (no result: Mot1-301 SUMO, AHR activator, AI-2 QS mod, GRIN3A LBD mod, NTR1 agonist)
Cc1ccccc1Cn1c(C)c(C(=O)NCCC#N)sc1=O	none (no result: Mot1-301 SUMO, AHR activator, AI-2 QS mod, GRIN3A LBD mod, NTR1 agonist)
Cc1ccc(C(C(=O)Nc2ccc3c(c2)OCO3)N(C)C(=O)/C=C\c2ccc3c(c2)OCO3)cc1 (centres undefined)	Mot1-301 SUMO 383, GRIN3A LBD mod 13 | Mot1 SUMO dose inactive
CCc1nnc(NC(=O)CCC(=O)NC2CCCCCCC2)s1	none
C/C(=N\N(c1ccccc1)c1ccccc1)c1ccco1	none
O=C(CCC(=O)N1CCOc2ccccc21)NCc1cccnc1	none
O=S(=O)(O)c1ccc(N=NNc2ccc(Br)cc2)cc1	Mot1-301 SUMO 539 | Mot1 SUMO dose inactive
O=C(O)c1ccccc1C(=O)Nc1ccc(Oc2ccccc2)cc1	none
CCCCc1ccc(S(=O)(=O)NNC(=S)NCc2ccco2)cc1	Mot1-301 SUMO 544.6 | Mot1 SUMO dose inactive
COC(=O)c1cccc(Nc2ccc([N+](=O)[O-])cn2)c1	none
COc1ccc(/C=N\NC(=O)c2cc(OCC(F)(F)F)ccc2OCC(F)(F)F)cc1	Mot1-301 SUMO 797.3 | Mot1 SUMO dose inactive
CC(C)c1ccc(N(CC(=O)NC2CCCCC2)C(=O)CCC(=O)Nc2ccccn2)cc1	none
O=C(CNC(=O)c1ccccc1F)NNC(=O)c1ccccc1O	none
CCCOc1ccc(N2C(=O)CC(S/C(N)=N/N=C(\C)c3cccs3)C2=O)cc1 (centres undefined)	none (no result: GRIN3A LBD mod)
COc1ccccc1NC(=S)N(Cc1ccccc1)Cc1cccs1	Mot1-301 SUMO active | Mot1 SUMO dose inactive
Cc1c(C(=O)Nc2cccc(F)c2)cnn1-c1ccccc1	Mot1-301 SUMO 805.1 | Mot1 SUMO dose inactive
CCN(CC)S(=O)(=O)c1ccc(N2CCN(CCOc3ccc(OC)cc3)CC2)nc1	none
Cc1ccc(OC(=O)c2ccc3c(=O)n4c(nc3c2)CCC4)cc1	none (no result: Mot1-301 SUMO, AHR activator, AI-2 QS mod)
O=C(NCc1cccc(Cl)c1)C1Cc2c(-c3ccccc3)ccnc2O1 (centres undefined)	none (no result: Mot1-301 SUMO, AHR activator, AI-2 QS mod, GRIN3A LBD mod, NTR1 agonist)
CCS(=O)(=O)c1ccc2oc(Nc3ccc(OC)cc3)nc2c1	none
O=C(Cn1sc2ccccc2c1=O)Nc1ccccc1	none (no result: Mot1-301 SUMO, AHR activator, AI-2 QS mod, GRIN3A LBD mod, NTR1 agonist)
CN(C)c1ccc(/C=C/c2cccc[n+]2[O-])cc1	Mot1-301 SUMO 584.2 | Mot1 SUMO dose inactive
CCCC(/C=C/c1ccc(OC(C)=O)cc1)=C1/c2ccccc2C(=O)N1c1ccccc1	none (no result: AI-2 QS mod)
OC1C2COC(O2)C2OC(c3ccccc3)OC12 (centres undefined)	none (no result: Mot1-301 SUMO, AHR activator, AI-2 QS mod, GRIN3A LBD mod, NTR1 agonist)
COc1ccc(Nc2oc(-c3cccs3)nc2C#N)cc1	Mot1-301 SUMO 918.0 | Mot1 SUMO dose inactive
Cc1nc2sccn2c(=O)c1S(=O)(=O)NCc1ccccc1Cl	none
CCn1c(CC(=O)Nc2ccccc2Cl)nnc1SCC(=O)NC1CCCC1	none
Cc1ccc2nc(/C(C#N)=C/c3ccccc3C(=O)O)[nH]c2c1	none
O=S1(=O)NC(c2ccccc2)CC(CC2CCCCC2)O1 (centres undefined)	Mot1-301 SUMO 943.3 | Mot1 SUMO dose inactive
Cc1ccccc1-c1n[nH]nc1C1=CC(=O)C[C@H](c2ccc(F)cc2)C1	none (no result: Mot1-301 SUMO, AHR activator, AI-2 QS mod, GRIN3A LBD mod, NTR1 agonist)

Screening results: PubChem BioAssay, several laboratories
